“And” between values parts separate entries of the source, which are not always exact repeats. Identical values can stand only once. Counter-ions that a name gives are not always drawn.
What was measured:
Experiment in all cases: cell viability relative to vehicle control; higher = less cytotoxic
Conditions in all cases: 10 µM
K562 = system: K562
Method in brief: (§1)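 CRISPR-edited mutant clones and isogenic wild-type clones from four leukaemia lines were screened against Selleck bioactive, kinase and epigenetic probe libraries, with identity-inconsistent compounds excluded. Each compound was acoustically dispensed at a single 10 µM dose into 384-well plates holding 2000 cells in 50 µL medium per well. After 48 h the supernatant was removed and CellTiter-Glo luminescence was read. Viability was expressed as percent of the on-plate vehicle control and analysed in Genedata Screener.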

MARIMO = system: MARIMO
Method in brief: as §1

MOLM14 = system: MOLM14
Method in brief: as §1

OCI-AML2 = system: OCI-AML2
Method in brief: as §1

Row | SMILES | cell viability (K562; SRSF2 genotype: SRSF2 P95H/wt) | cell viability (K562; SRSF2 genotype: SRSF2 wt/wt) | cell viability (MARIMO; SRSF2 genotype: SRSF2 P95H/wt) | cell viability (MARIMO; SRSF2 genotype: SRSF2 wt/wt) | cell viability (MOLM14; SRSF2 genotype: SRSF2 P95H/wt) | cell viability (MOLM14; SRSF2 genotype: SRSF2 wt/wt) | cell viability (OCI-AML2; SRSF2 genotype: P95H/wt) | cell viability (OCI-AML2; SRSF2 genotype: wt/wt)
1 | CC[C@]1(O)C[C@H]2CN(CCc3c([nH]c4ccccc34)[C@@](C(=O)OC)(c3cc4c(cc3OC)N(C=O)[C@H]3[C@@](O)(C(=O)OC)[C@H](OC(C)=O)[C@]5(CC)C=CCN6CC[C@]43[C@@H]65)C2)C1 [Vincristine Sulfate] | 13.6% and 37% | 35.8% | 6.92% | 9.68% | 0.94% | 1.22% | 5.06% | 9.32%
2 | O=C(Nc1ccc2c(O)cc(S(=O)(=O)O)cc2c1)Nc1ccc2c(O)cc(S(=O)(=O)O)cc2c1 | 103% and 108% | 99.1% | 110% | 101% | 101% | 104% | 112% | 111%
3 | O=C(O)COCCN1CCN(C(c2ccccc2)c2ccc(Cl)cc2)CC1 (stereo unspecified) [Cetirizine Dihydrochloride] | 94.7% and 100% | 98.7% | 95% | 93.1% | 94.2% | 100% | 103% | 101%
4 | Cc1nc(NC(=O)N2CCC[C@H]2C(N)=O)sc1-c1ccnc(C(C)(C)C(F)(F)F)c1 [Alpelisib (BYL719)] | 93.3% and 102% | 90.4% | 55.6% | 52.6% | 52.6% | 65.1% | 32.2% | 41%
5 | O=S1(=O)CCN(CN2CCS(=O)(=O)NC2)CN1 [Taurolidine] | 98.7% and 105% | 108% | 104% | 111% | 103% | 105% | 123% | 97.5%
6 | CCn1c2ccccc2c2cc(Nc3ccnc(NCCCN4CCOCC4)n3)ccc21 | 4.34% and 6.16% | 6.8% | 19.1% | 24.9% | 2.38% | 0.71% | 0.41% | 1.05%
7 | CC(C)NC(=O)C1CCC(n2c(NC(=O)c3ccc(F)cc3)nc3ccc(CN4CCC(C(C)(C)O)CC4)cc32)CC1 (stereo unspecified) [Belizatinib (TSR-011)] | 59.4% and 65.3% | 56.9% | 41.4% | 45% | 7.89% | 11.3% | 19% | 35.3%
8 | COc1ccc(Cl)cc1NC(=O)Nc1cc(C)nc2ccccc12 | 81.3% and 91.2% | 87% | 98.8% | 99.1% | 87.6% | 90.1% | 82.7% | 74.1%
9 | CC(=O)OCOC(=O)CN(CC(=O)OCOC(C)=O)c1ccccc1OCCOc1ccccc1N(CC(=O)OCOC(C)=O)CC(=O)OCOC(C)=O | 18.9% and 10.1% | 6.38% | 1.03% | 0.7% | 0.2% | 0.25% | 2.33% | 4.73%
10 | Cc1c(C(C)C)c(=O)n(-c2ccccc2)n1C [Propyphenazone (4-Isopropylantipyrine)] | 101% and 105% | 97.5% | 94% | 105% | 94.3% | 101% | 86.9% | 97.4%
11 | CO/N=C(\C(=O)N[C@@H]1C(=O)N2C(C(=O)[O-])=C(C[n+]3cccc4c3CCCC4)CS[C@H]12)c1csc(N)n1 [Cefquinome sulfate] | 103% and 99.9% | 91% | 87.5% | 100% | 86.3% | 95.5% | 93.9% | 91.6%
12 | CC(C)=CCC[C@](C)(O[C@@H]1O[C@H](CO[C@@H]2O[C@H](CO)[C@@H](O)[C@H](O)[C@H]2O)[C@@H](O)[C@H](O)[C@H]1O)[C@H]1CC[C@]2(C)[C@@H]1[C@H](O)C[C@@H]1[C@@]3(C)CC[C@H](O[C@@H]4O[C@H](CO)[C@@H](O)[C@H](O)[C@H]4O[C@@H]4O[C@H](CO)[C@@H](O)[C@H](O)[C@H]4O)C(C)(C)[C@@H]3CC[C@]12C [Ginsenoside Rb1] | 103% and 102% | 105% | 103% | 112% | 103% | 102% | 101% | 111%
13 | CCC[C@H](N[C@H]1CCc2cc(F)cc(F)c2C1)C(=O)Nc1cn(C(C)(C)CNCC(C)(C)C)cn1 | 78% and 88.1% | 88.7% | 74.3% | 86.2% | 78% | 88.8% | 73.3% | 72.3%
14 | OCCOc1ccc(/C(=C(/CCCl)c2ccccc2)c2ccccc2)cc1 [Ospemifene] | 101% and 99.5% | 96.5% | 105% | 109% | 79.3% | 99.9% | 88.2% | 96.3%
15 | CCN1CCN(c2cc3c(cc2F)c(=O)c(C(=O)O)cn3C2CC2)CC1 [Enrofloxacin] | 98.9% and 111% | 99.2% | 108% | 111% | 103% | 111% | 109% | 109%
16 | COc1ccc(NC(=O)c2ccc(C(=N)N(C)C)cc2)c(C(=O)Nc2ccc(Cl)cn2)c1 [Betrixaban] | 89.2% and 82.7% | 86.6% | 82.8% | 90.1% | 95.6% | 96.2% | 85.8% | 74.6%
17 | CC1(C)S[C@@H]2[C@H](NC(=O)C(c3ccccc3)S(=O)(=O)O)C(=O)N2[C@H]1C(=O)O (stereo partly specified) [Sulbenicillin Sodium] | 109% and 103% | 97.7% | 104% | 113% | 97.7% | 105% | 90.7% | 99.3%
18 | CCCCCCCCCCCC1=C(O)C(=O)C=C(O)C1=O [Embelin] | 91.7% and 88.2% | 85.5% | 90.3% | 98.8% | 90.9% | 91.9% | 89.3% | 94.6%
19 | Cn1cnc2c(F)c(Nc3ccc(Br)cc3F)c(C(=O)NOCCO)cc21 | 84.2% and 92.4% | 79.5% | 41% | 38.6% | 45.8% | 28.9% | 39.5% | 42.5%

Row | SMILES | cell viability (K562; SRSF2 genotype: SRSF2 P95H/wt) | cell viability (K562; SRSF2 genotype: SRSF2 wt/wt) | cell viability (MARIMO; SRSF2 genotype: SRSF2 P95H/wt) | cell viability (MARIMO; SRSF2 genotype: SRSF2 wt/wt) | cell viability (MOLM14; SRSF2 genotype: SRSF2 P95H/wt) | cell viability (MOLM14; SRSF2 genotype: SRSF2 wt/wt) | cell viability (OCI-AML2; SRSF2 genotype: P95H/wt) | cell viability (OCI-AML2; SRSF2 genotype: wt/wt)
20 | CCN1CCN(Cc2ccc(Nc3ncc(F)c(-c4cc(F)c5nc(C)n(C(C)C)c5c4)n3)nc2)CC1 | 1.86% and 0.59% | 0.69% | 0.46% | 0.64% | 0.3% | 0.31% | 0.29% | 0.39%
21 | COc1ccc(-c2coc3cc(O[C@@H]4O[C@H](CO)[C@@H](O)[C@H](O)[C@H]4O)ccc3c2=O)cc1O [Calycosin-7-O-beta-D-glucoside] | 95% and 99% | 98.5% | 93% | 105% | 112% | 110% | 97.1% | 106%
22 | Cc1ccc(O)c(O)c1 [4-Methylcatechol] | 94.8% and 90.4% | 98.3% | 61.1% | 89.5% | 75.4% | 85.3% | 94% | 90.9%
23 | COc1cc(C2Oc3ccc(C4Oc5cc(O)cc(O)c5C(=O)C4O)cc3OC2CO)ccc1O (stereo unspecified) [Isosilybin] | 92.6% and 89.8% | 85.4% | 99% | 106% | 104% | 98.9% | 96.8% | 95.3%
24 | O=C(O)c1ccc(NC(=O)[C@H](Cc2ccc(O)cc2)NC(=O)c2ccccc2)cc1 [bentiromide] | 103% and 106% | 106% | 112% | 111% | 95.6% | 104% | 110% | 96.2%
25 | NC(=O)c1ccc(OCCCN2CC3CCCC3C2)cc1 (stereo unspecified) | 102% and 107% | 104% | 106% | 98% | 100% | 101% | 114% | 98%
26 | C=C1CCOC1=O [2-Methylenebutyrolactone] | 106% and 101% | 104% | 97.3% | 105% | 88.6% | 107% | 125% | 126%
27 | COc1ccc(C=O)c(O)c1 [4-Methoxysalicylaldehyde] | 97.5% and 89.5% | 97.8% | 93.5% | 102% | 99.4% | 95.9% | 97% | 92%
28 | O=C(O)C(O)Cc1ccc(O)c(O)c1 (stereo unspecified) [Sodium Danshensu] | 98.7% and 92.4% | 95.5% | 95.5% | 107% | 96.4% | 98.8% | 93.7% | 104%
29 | OC[C@H]1O[C@H](OCC2O[C@@H](O)[C@H](O)[C@@H](O)[C@@H]2O)[C@H](O)[C@@H](O)[C@H]1O (stereo partly specified) [Melibiose] | 108% and 104% | 106% | 105% | 110% | 101% | 108% | 98.5% | 103%
30 | COc1cc2c(c(OC)c1OC)-c1c(cc3c(c1OC)OCO3)CC(C)C(C)C2 (stereo unspecified) [Schisandrin B] | 76.4% and 76% | 74.8% | 71.8% | 86% | 73% | 76.2% | 90.8% | 84.9%
31 | Cc1cc(Cl)ccc1OCCCC(=O)NO [Droxinostat] | 83.6% and 88.4% | 85.2% | 76.4% | 89.8% | 84.8% | 87.1% | 79.3% | 80.7%
32 | CCC(=O)O[C@@H]1CC(=O)O[C@H](C)C/C=C/C=C/[C@H](O)[C@H](C)C[C@H](CC=O)[C@H](O[C@@H]2O[C@H](C)[C@@H](O[C@H]3C[C@@](C)(O)[C@@H](OC(=O)CC)[C@H](C)O3)[C@H](N(C)C)[C@H]2O)[C@H]1OC [Midecamycin] | 84.3% and 87.1% | 89.5% | 89.3% | 102% | 93.3% | 93.7% | 96.2% | 97.4%
33 | O=C(Cn1cnnn1)N[C@@H]1C(=O)N2C(C(=O)O)=C(CSc3nncs3)CS[C@H]12 [Ceftezole] | 102% and 97.3% | 103% | 96.3% | 105% | 105% | 104% | 103% | 109%
34 | CCCC(=O)O[C@]1(C(=O)COC(C)=O)CC[C@H]2[C@@H]3C[C@H](F)C4=CC(=O)C=C[C@]4(C)[C@@]3(F)[C@@H](O)C[C@@]21C [Difluprednate] | 96.9% and 99% | 99.4% | 102% | 100% | 91.2% | 92.1% | 109% | 107%
35 | O=C(N/N=C/c1cc(O)c(O)cc1O)c1cc2ccccc2cc1O [Dyngo-4a] | 78.9% and 81.5% | 78% | 67.3% | 89.5% | 64.9% | 72% | 85.1% | 79.3%
36 | O.O=C([O-])c1ncccc1O.O=C([O-])c1ncccc1[O-].[H+].[O]=[V][OH] [VO-Ohpic trihydrate] | 100% and 92.1% | 95.5% | 106% | 102% | 122% | 110% | 121% | 119%
37 | CC(C)(CO)c1cc2cc(NC(=O)C3(c4ccc5c(c4)OC(F)(F)O5)CC3)c(F)cc2n1C[C@@H](O)CO | 95.8% and 95.3% | 87.5% | 92.7% | 109% | 91.5% | 91.7% | 95.7% | 96%

From the supplement of paper PMC10981050
